Experimental findings from ChEMBL document CHEMBL4513216, “Probing the Open Global Health Chemical Diversity Library for Multistage-Active Starting Points for Next-Generation Antimalarials” (ACS Infect Dis, 2020) are described below.

Out of some 69,000 compounds screened, about 8,600 (12%) showed an effect of 50% or more. The sample holds strong results, similar compounds and a random draw of the others, so the mix is not that of the screen.

The test has as its system Plasmodium berghei. The test can be described thus: Screen against P. berghei liver stage (PbLuc), transformed with Luciferase, at 10uM. Type of test: functional, HepG2. As to conditions: tested at 10 uM.
In the case of `O=c1[nH]cccc1-c1nccc(C2(c3ccccc3Cl)CCNCC2)n1`, the INHIBITION amounted to 33%.
Regarding `COc1ccccc1NC(=O)N1CCCC1c1ccco1` (configuration not stated), the INHIBITION turned out to be 1.45%.
With `CC(C)c1nc(CSc2nnc(-c3cccs3)n2CC(N)=O)no1`, the INHIBITION came to -49.7%.
The figure for `O=C(NCc1nc(NC2CCCC2)c2cc(Cl)ccc2n1)c1ccoc1` is 89%; for `CCCn1nccc1NC(=O)CN1CCCC1Cn1cc(C)cn1` (configuration not stated) it is 42.3%.
As for `Cc1cccc(CN2CC[C@H]3[C@H]2CCN3C(=O)c2cnn(C)c2)n1`, the figure is -0.554%; as for `CN1CC[C@H](N(Cc2ccccc2)CC2CC2)C[C@H](O)C1`, 23.7%; as for `OC1CCN(c2ccc(CNc3nc4ccccc4o3)cc2F)CC1`, -37.7%.
As for `CC(C)c1nc(CN2CCN(C(=O)OC(C)(C)C)C(C)C2)no1` (configuration not stated), the figure is -9.35%; as for `O=C(c1ccco1)N1CCC(n2nc(-c3cccs3)ccc2=O)CC1`, 5.11%; as for `O=C(Cc1c(F)cccc1Cl)Nc1cc(N2CCOCC2)ncn1`, 30.9%.
Consider `CCn1cc(S(=O)(=O)N2CCC(C3CCCCN(C)C3=O)CC2)c(C)n1` (configuration not stated), for which the INHIBITION stood at 37.1%.
As for `O=C(O)c1ccc(S(=O)(=O)Nc2ccccc2CC(F)(F)F)c(F)c1`, the figure is 53.3%; as for `Cc1n[nH]cc1CNCc1cccc(OCC(F)(F)F)c1`, 66.3%; as for `COCC(=O)N1CCCC2(CCN(Cc3cccc(C)n3)C2=O)C1` (configuration not stated), 43.9%.
As for `Cc1cnn(CC2CCCCN2C(=O)c2ccc(N(C)C)nc2)c1` (configuration not stated), the figure is -4.16%.
Turning to `Cn1c(=O)[nH]c(=O)n2c(CC(=O)Nc3ccc(Cl)c(Cl)c3)cnc12`, the INHIBITION is 20.1%.
Consider `NCCC(Cc1ccccc1)c1ccco1` (configuration not stated), for which the INHIBITION came to 36.1%.
As for `CCS(=O)(=O)CCNc1nc(C2CCCC2)nc2c1cnn2C`, the figure is 1.93%.
For `Cn1ccc2cc(C(=O)Nc3nc[nH]n3)ccc21`, the INHIBITION was determined as 11.6%.
As for `CN(Cc1ccco1)C1COC2(CCN(Cc3nccs3)CC2)C1` (configuration not stated), the figure is 28.3%.
The figure for `O=C(NCCc1cccs1)[C@]12COC[C@H]1CN(c1ncccn1)C2` is 52.1%; for `COc1ccc(CNC(=O)NCCc2csc(C)n2)cn1` it is 36.1%.
Turning to `CN(C)Cc1nnc(C2CCN(c3ncccn3)CC2)n1C1CC1`, the INHIBITION is recorded as -12.1%.
The figure for `COc1ccc(CNCC(O)c2cccc(O)c2)cc1Br` (configuration not stated) is 14.5%.
Regarding `CN(C(=O)Nc1ccncc1)C1CCN(c2ccc(Cl)cc2)CC1`, the INHIBITION came to 83.1%.
As for `CN1CC2(CCN(C(=O)c3ccc(=O)n(C)c3)CC2)CC1=O`, the figure is 50.5%.
As for `CNC(=O)C(CCSC)NC(=O)c1ccc2ccccc2n1` (configuration not stated), the figure is 19.1%; as for `Cc1cccc(N2CCN(CCC(=O)NCc3cccnc3)CC2)c1`, 27.6%.
As for `NC(=O)C(NCc1nn(-c2ccccc2)c2c1CCC2)c1ccccc1` (configuration not stated), the figure is 8.15%; as for `CCNc1cc2c(nn1)CCN(C(=O)Cc1ccc(C)nc1)C2`, -42.1%; as for `Cc1cc(NCCCc2c(C)noc2C)nc(N)n1`, 35%.
On to `COc1cc([C@@H]2N[C@H](c3nccs3)Cc3ccsc32)cc(OC)c1OC`, for which the INHIBITION was determined as 47.2%.
`c1coc(CN2CCC3(CC2)COC(COCC2CC2)C3)c1` (configuration not stated): the INHIBITION came to -28.2%.
Take `CN1CCCCC1C(=O)N1CCN(c2ccccc2C#N)CC1` (configuration not stated): the INHIBITION is 39.6%.
With `OC(COCc1ccco1)CSc1nnc2ccccn12` (configuration not stated), the INHIBITION was 14.8%.
The figure for `O=C1COc2cc(C(=O)NS(=O)(=O)c3ccccc3F)ccc2N1` is 50.4%; for `Clc1cccc(C(CNCc2ccccn2)N2CCOCC2)c1` (configuration not stated) it is 53.9%.
The figure for `Cc1cc(CSCc2csc(CS(C)(=O)=O)n2)no1` is 19.4%.
Regarding `CC(C)C(=O)N1CCC2(CC1)NC(=O)c1ccccc12`, the INHIBITION was 39.3%.
The figure for `Cc1ccc(CN2CCc3ncc(CNC(=O)C4CCC4)n3CC2)o1` is 45.1%.
The figure for `CCc1ncc(C(=O)NCCNC(=O)Cc2ccc(F)cc2)s1` is -49.7%.
For the compound `O=C(Cn1c(=O)oc2ccccc21)N1Cc2cncnc2C1`, the INHIBITION was 15.4%.
For the compound `O=C(CCC(=O)N1CCc2[nH]c3ccccc3c2C1)NCc1ccco1`, the INHIBITION stood at 1.41%.
As for `CCn1nc2c(cc1=O)CN(CC(=O)N(C)c1nccs1)CC2`, the figure is 50.7%.
As for `O=C(c1cccnc1)N1C[C@H]2CC[C@@H](C1)N(Cc1ccc(F)cc1Cl)C2`, the figure is -30%; as for `Cc1cc(O)c(OCC(=O)Nc2nc3c(s2)CCCC3)cn1`, 40%.
As for `Cc1noc2nc(C3CCN(CC4CCCCC4)CC3)cc(C(F)F)c12`, the figure is 59%.
For `Cc1ccc2c(n1)N(Cc1cccnc1)CCN(Cc1cnn(C)c1)C2`, the INHIBITION is 30.5%.
For the compound `Cc1nccc(N2CCCC2CCNS(C)(=O)=O)n1` (configuration not stated), the INHIBITION is reported as 10.9%.
`CN(C)CCN1CCOCC2(CCCN(C(=O)c3ccccc3)C2)C1` (configuration not stated): the INHIBITION was 20.9%.
With `O=C(CC1CC1)N1C[C@@H]2CN(c3ccccc3)C(=O)[C@@H]2C1`, the INHIBITION worked out at -15.9%.
For `Cc1cc(C)nc(CCNc2nccc(CCC(F)(F)F)n2)n1`, the INHIBITION is listed as 38.2%.
The figure for `CCOC(=O)C1(NCC(=O)Nc2cc(C)ccc2OC)CCCC1` is -35%; for `Cn1cc(CN2CCC3(CC2)CC(Nc2nccs2)CO3)cn1` (configuration not stated) it is 13.6%.
As to `CNC(=O)N1CCC2(CC1)c1ncc(-c3cccc(F)c3)n1CCN2C`, the INHIBITION was determined as 63.3%.
For the compound `Cc1noc(C)c1CN1CCc2ncnc(-c3ccoc3)c2CC1`, the INHIBITION was found to be 68.4%.
Regarding `CC(C)(C)C(=O)N1CCCC1c1cc(CO)[nH]n1` (configuration not stated), the INHIBITION was 3.585%.
Take `O=C(c1cn[nH]c1)N1CCC2(CCCN(Cc3ccc(F)c(F)c3)C2)C1` (configuration not stated): the INHIBITION was determined as 25.8%.
As for `Cc1ccc2nc(C(=O)N3C[C@@H](C(=O)O)[C@H](c4ccccc4)C3)cn2c1`, the figure is -46%; as for `CCOC(=O)c1sc2ccsc2c1CNC(=O)C(C)OC` (configuration not stated), 17.8%; as for `O=C(CC1=CSC2=NCCCN12)N1CCCCC1c1cccc(F)c1` (configuration not stated), 32.3%.
As for `CCS(=O)(=O)c1ccccc1N1CCC(NC(=O)c2ccc[nH]2)CC1`, the INHIBITION is listed as 18.4%.
As for `O=C(NCc1cncc2c1CCN(CC1CCOC1)C2)c1ccno1` (configuration not stated), the figure is -0.813%; as for `Nc1nc(CN2CCCCC2Cn2cncn2)nc2ccccc12` (configuration not stated), 32.9%.
The figure for `Cn1ncc2c(NCCOc3ccc(F)cc3)nc(C3CCCC3)nc21` is 77.1%; for `CNC(=O)CCS(=O)(=O)Cc1cc(Cl)c2c(c1)OCCO2` it is 15.3%.
For the compound `O=C1CN(c2ccc(CNc3cncc(-n4cccn4)n3)cc2)CCN1`, the INHIBITION turned out to be 40.5%.
As for `COc1ccc(F)cc1CN1CCCC(c2cc(C(N)=O)[nH]n2)C1` (configuration not stated), the figure is -2.42%; as for `CCc1nc(C)cn1C(=O)Nc1ccc(C)cc1`, -4.82%; as for `Cc1cnc(CN(C)C2CCN(CCn3cc(C#N)cn3)C2)o1` (configuration not stated), 44.8%.
Turning to `COc1cc(S(=O)(=O)N2CCc3ccc(Cl)cc32)cc(C(=O)O)c1OC`, the INHIBITION is -11.4%.
`CCn1nc2c(cc1=O)CN(CCOc1ccccc1C#N)CC2`: the INHIBITION was 2.4%.
Take `Cc1ccc(CN2CCC3(CC2)CCN(Cc2ccco2)CC3)cc1`: the INHIBITION was -13.7%.
`O=c1c2sccc2nc2n1CCN(Cc1cc(F)ccc1F)CC2`: the INHIBITION is listed as 3.91%.
As to `CC(C)N1[C@H](Cn2cccn2)C[C@@H]2CN(Cc3ccoc3)CC[C@@H]21`, the INHIBITION is listed as 57.9%.
As for `CC(=O)N(C)C1CCN(c2ncc3c(n2)CCN3c2ccccc2)C1` (configuration not stated), the figure is 9.4%; as for `COc1cc(N2C[C@@H]3COC[C@]3(COCc3ccncc3)C2)ncn1`, 34.6%.
The figure for `O=c1cc(Cn2cncn2)nc2n1CCCN(Cc1ccoc1)C2` is 20.5%; for `COCCn1ccc2c(NC(=O)c3n[nH]c4c3CCCC4)cccc21` it is 14.8%; for `CCOC1CCCN(C(=O)c2cnc3c(cnn3C3CCCC3)c2)C1` (configuration not stated) it is 24%.
Regarding `CCc1c(C)sc2c1c(N)nc(=O)n2CCN(C)C`, the INHIBITION is given as -14.2%.
Regarding `COc1cccc(OC)c1C(=O)N1CC(=O)N(C2CCC2)CC(O)C1` (configuration not stated), the INHIBITION stood at 4.82%.
Regarding `CN1CCCc2cc(CNC(=O)c3cc[n+]([O-])cc3)ccc21`, the INHIBITION is on record as 53.9%.
The figure for `COc1cc(Cl)ccc1C(=O)N1CCCC(n2nc(C)nc2C)C1` (configuration not stated) is 19.4%.
As for `O=C(c1cnccn1)N1C[C@@H](OCc2cccnc2)[C@H]2OCCC[C@H]21`, the INHIBITION was 14.6%.
For the compound `Cn1c(CN2CCCC(c3noc(C4CC4)n3)C2)cc(=O)n(C)c1=O` (configuration not stated), the INHIBITION is -50.5%.
As for `FC(F)(F)c1cc(C2CCN(c3cnccn3)CC2)n2ccnc2n1`, the figure is -7.98%.
The figure for `COCc1ccc(C(=O)N2CCC(c3cc4nccnc4[nH]3)CC2)cc1` is 66.5%.
With `O=C(CCc1ccc(-n2cnnn2)cc1)Nc1nncs1`, the INHIBITION is reported as 40.6%.
With `CC1c2ncc(COc3cccnc3)n2CCN1Cc1cnn(C)c1` (configuration not stated), the INHIBITION is reported as 34%.
As for `Cc1ncsc1C(=O)N1CCCC1c1c(C)nn(C)c1C` (configuration not stated), the figure is 16.6%; as for `CCN(c1ccc(C(=O)N2CCCC(C)C2)cc1)S(=O)(=O)CC` (configuration not stated), 10.1%.
The figure for `CCCN(CC)c1ccc(C(=O)N2CCCC2c2cnn(C)c2)cn1` (configuration not stated) is 22.3%; for `CC(C)c1ncc2c(n1)CN(Cc1nc(-c3cccnc3)no1)CC2` it is 33.7%; for `CCCn1nc2c(cc1=O)CN(Cc1ccccn1)CC2` it is 58.3%.
As for `COc1ccc(C(=O)N2CCCCC2c2nccs2)c(OC)c1` (configuration not stated), the INHIBITION came to 7.12%.
On to `Cc1nn(C)cc1CN(C)C(=O)c1ccncc1`, for which the INHIBITION is recorded as 69.9%.
With `COC(=O)N1CC(C)=C(C)CN1C(=O)Nc1ccc(Cl)c(Cl)c1`, the INHIBITION was determined as -52.3%.
The figure for `CCc1ccc(CN2C[C@@H](c3nc(C)no3)C[C@H]3OCC[C@H]32)o1` is -2.72%.
The figure for `Cc1nnn2c1COC(CNCc1ccncc1)C2` (configuration not stated) is 39.3%; for `CC(NC(=O)c1ccnc(C2CC2)n1)C1(N2CCOCC2)CCCC1` (configuration not stated) it is -20.3%.
